Results on 13 compounds are retold here after PubChem BioAssay (EPA / NIEHS).

As a reminder, the AC50 is the midpoint of the concentration-response curve, whichever way the signal moves.

Each structure is given as a SMILES string. Inconclusive results are not listed. Calls of active or inactive are those of the source. How the source made its calls: active means hit-call score of the fitted dose curve at least 0.9, where 1 is the maximum; inconclusive means response in the unintended direction; inactive means score below 0.9.

Assay [1] concerns the target Cellular tumor antigen p53 (Homo sapiens) (UniProt P04637). In words: TOX21_p53_BLA_p2_ratio: Tox21 HCT-116 p53 Agonism Beta-lactamase Assay, Ratio, Phase 2 (AID 2283592). A digest of the protocol:
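Ratio endpoint: beta-lactamase cleavage of CCF4-AM, blue (460 nm) over green (530 nm). HCT116 reporter line; 16 h treatment, 37C; substrate 2 h RT.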

The target is the same in assay [2]. In words: TOX21_p53_BLA_p3_ratio: Tox21 HCT-116 p53 Agonism Beta-lactamase Assay, Ratio, Phase 3 (AID 2283596). The method in brief:
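Cells were seeded at 4000/well, rested 5 h at 37C, then dosed with DMSO compound solutions (217-fold dilution) for 16 h. CCF4-AM substrate was loaded for 2 h at room temperature, and the 460/530 nm emission ratio was fitted for gain of signal versus DMSO.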

A short description of assay [3]: TOX21_p53_BLA_p4_viability: Viability Assessment in the Tox21 HCT-116 p53 Agonism Beta-lactamase Assay, Phase 4 (AID 2283597).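 Further: hits lower the luminescence signal meaning cytotoxicity.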 The method in brief:
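Cytotoxicity was inferred from loss of CellTiter-Glo luminescence. HCT116 cells had been dosed with compounds after 5 h plating, incubated 16 h at 37C and 5% CO2, and exposed to the CCF4-AM substrate for 2 h.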

For assay [4], the target named is Cellular tumor antigen p53 (Homo sapiens) (UniProt P04637). In words: TOX21_p53_BLA_p5_ratio: Tox21 HCT-116 p53 Agonism Beta-lactamase Assay, Ratio, Phase 5 (AID 2283599). The method in brief:
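HCT-116 p53-bla cells (4000/well) plated 5 h, dosed with compound (217-fold DMSO dilution) for 16 h at 37 C; CCF4-AM substrate 2 h at room temperature. Activity is the 460/530 nm emission ratio (405 nm excitation), fitted in gain-of-signal direction versus DMSO.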

For assay [5] the target is unchanged. Description: TOX21_p53_BLA_p4_ratio: Tox21 HCT-116 p53 Agonism Beta-lactamase Assay, Ratio, Phase 4 (AID 2283601). The method in brief:
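HCT-116 p53 beta-lactamase reporter cells (4000/well) preincubated 5 h, then compound (217-fold dilution of DMSO stock) for 16 h at 37C. CCF4-AM substrate added 2 h at room temperature; 460/530 nm emission ratio fitted upward versus DMSO.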

Assay [6] can be described thus: TOX21_p53_BLA_p5_viability: Viability Assessment in the Tox21 HCT-116 p53 Agonism Beta-lactamase Assay, Phase 5 (AID 2283600). A digest of the protocol: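 Luciferase-coupled ATP quantitation of cells treated for 16 h (37C, 5% CO2) with test chemicals delivered in DMSO via a 217-fold dilution; 4000 cells/well; reagent incubated 30 min at room temperature before luminescence reading.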

Cellular tumor antigen p53 (Homo sapiens), sequence (P04637 whole entry, looked up): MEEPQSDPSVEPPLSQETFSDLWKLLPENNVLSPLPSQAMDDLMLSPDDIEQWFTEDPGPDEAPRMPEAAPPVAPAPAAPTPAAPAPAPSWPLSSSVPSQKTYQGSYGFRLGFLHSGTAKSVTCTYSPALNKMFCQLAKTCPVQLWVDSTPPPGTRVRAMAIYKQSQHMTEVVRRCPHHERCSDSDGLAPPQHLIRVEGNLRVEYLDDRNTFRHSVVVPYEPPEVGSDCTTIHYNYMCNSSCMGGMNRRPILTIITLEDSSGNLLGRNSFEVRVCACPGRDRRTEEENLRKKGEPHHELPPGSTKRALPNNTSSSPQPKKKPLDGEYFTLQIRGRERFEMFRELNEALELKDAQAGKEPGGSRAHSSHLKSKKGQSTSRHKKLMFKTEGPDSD

On to `NC1=NCC2c3ccccc3Cc3ccccc3N12` (stereo not drawn), for which the outcome in assay [1], in assay [2], in assay [3], in assay [4] and in assay [5] was inactive.

As to `C=C(C)C(=O)OC`, the outcome in assay [1], in assay [2], in assay [3], in assay [4] and in assay [5] was inactive.

Take `FC(F)(F)c1cccc(Cl)c1`: the outcome in assay [1], in assay [2], in assay [3], in assay [4] and in assay [5] was inactive.

Take `OCl`: the outcome in assay [1], in assay [2], in assay [3], in assay [4] and in assay [5] was inactive.

As to `CCCCCCCCCCCCCCCCI`, the outcome in assay [1], in assay [2], in assay [3], in assay [4] and in assay [5] was inactive.

Regarding `O=C(N=NC(=O)OCc1ccccc1)OCc1ccccc1`, the outcome in assay [1], in assay [2], in assay [3], in assay [4], in assay [6] and in assay [5] was inactive.

Turning to `O=C(Nc1cccc(C2=NCCN2)c1)Nc1cccc(C2=NCCN2)c1`, the result in assay [1], in assay [2], in assay [3], in assay [4] and in assay [5] was inactive.

For the compound `CC(C)(O)c1ccccc1`, the outcome in assay [1], in assay [2], in assay [3], in assay [4] and in assay [5] was inactive.

In the case of `N[C@H](C(=O)O)[C@@H](O)c1ccc(O)c(O)c1`, the result in assay [1], in assay [2], in assay [3], in assay [4], in assay [6] and in assay [5] was inactive.

As to `O=C1CCCc2c1cc1ccc3cccc4ccc2c1c34`, the result in assay [1], in assay [3], in assay [4] and in assay [5] was inactive. The AC50 in assay [2] was 62.5 µM (active).

On to `O=C(CCN1CCC(c2ccccc2)C1)c1ccc2c(c1)OCCO2` (stereo not drawn), for which the outcome in assay [1], in assay [2], in assay [3] and in assay [5] was inactive. The AC50 in assay [4] was 41.1 µM (active).

Turning to `O=C(CN1CCNCC1)NC1CCCCC1`, the outcome in assay [1], in assay [2], in assay [3], in assay [4], in assay [6] and in assay [5] was inactive.

In the case of `COc1cc2c(cc1OC)[C@@H](c1ccccc1)CN(C)CC2`, the result in assay [1], in assay [2], in assay [3], in assay [4] and in assay [5] was inactive.
